Measurements: PubChem BioAssay AID590 (National Center for Advancing Translational Sciences (NCATS), 2007)
Hit rate of the full screen: of about 59,000 compounds, about 6,500 (11%) were called active. Roughly 15% stayed inconclusive and do not appear here. Rule as the data show it: active = max dye-equivalent concentration above about 10 nM; inconclusive = mostly about 1.1 nM to 9.6 nM; inactive = weaker than that. Only a selection was taken, and actives are over-represented in it overall.

assay: qHTS Assay for Spectroscopic Profiling in A350 Spectral Region; conditions: Compound autofluorescence, 340/450 nm, Alexa 350 dye-equivalents; hits give high values

Max dye-equivalent concentration, inactive:
COC(=O)c1ccc(NC(=O)CSc2nnc(CNc3ccc(OC)cc3)n2C)cc1
CCOC(=O)c1cc(NC(=O)c2cccnc2)cc(C(=O)OCC)c1
O=C(Nc1cccc(-c2nnc(-c3ccccc3)o2)c1)C1CCCO1 (stereo not given)
CCC(CC)C(=O)Nc1cc(C(=O)OC)cc(C(=O)OC)c1
Cc1cc(Cl)ccc1N1C(=O)CC(SCCC(=O)O)C1=O (stereo not given)
CCCCOc1ccc(Cl)cc1CSc1nncn1N
CCOC(=O)c1ccc(CS(=O)c2ccc(Cl)cc2)o1 (stereo not given)
CCCC1C(c2ccccc2)C(C#N)(C#N)C2(C#N)CC1(N)NC2=O (stereo not given)
Cc1cc(C)c(C#N)c(SCc2ccc3c(c2)OCO3)n1
Cc1ccc(NC(=O)c2nc[nH]c2C(=O)N2CCCCC2)c(C(=O)c2ccccc2)c1
O=C(CCN1C(=O)c2ccncc2C1=O)Nc1ccc2c(c1)OCCO2
N#C/C(=C1\CCCN1)c1nc(-c2ccccc2)cs1
Cc1cc(NC(=O)c2cc(-c3cccs3)on2)nn1Cc1ccc(Cl)cc1
CCCN1CCN(CCCNC(=O)CN2C(=O)COc3ccccc32)CC1
O=c1[nH]c(CSc2ncc(-c3ccc(F)cc3)n2Cc2ccco2)nc2ccccc12
Cc1ccccc1CSc1nnc(-c2ccccn2)n1N
Cn1c(=O)cc(SCC(=O)N2CCN(C(=O)c3ccco3)CC2)c2ccccc21
COc1ccc(CNc2ncnc3ccc(-c4cccnc4)cc23)c(OC)c1
CCOC(=O)CSc1nnc(-c2ccncc2)o1
Cc1cccc(C(=O)Nc2ccc(CC(=O)O)cc2)c1
CC1(C)CC(=O)C(C2=NC(C)(C)Cc3ccccc32)=C(O)C1
COC(=O)c1ccc(CSc2ccccc2C)o1
CCCCN(CCCC)C(=O)CCS(=O)(=O)c1ccc2c(c1)n(C)c(=O)c(=O)n2C
CCc1ccccc1NC(=O)CSc1nnc([C@@H](NC(=O)OC(C)(C)C)C(C)C)o1
Cc1ccc(C(=O)NC2CC(C)(C)NC(C)(C)C2)c(C)c1
COc1ccccc1-c1nnc(SCC(=O)Nc2ccccc2)o1
O=C(CN1C(=O)CCC1=O)Nc1ccc(S(=O)(=O)N2CCOCC2)cc1
CCOC(=O)N1CCN(C(=O)c2cn(C)c3ccc(S(=O)(=O)N4CCCC4)cc3c2=O)CC1
CS(=O)(=O)N1CCC[C@@]2(CCN(c3ccncc3)C2)C1
Cc1ccc(C)c(NS(=O)(=O)c2cc(Br)cnc2N)c1
Cc1ccc(Oc2nc3ccccc3n3c(C)nnc23)cc1
O=c1nc(N2CCOCC2)nc2n1CCO2
Cc1cc(Cl)c(S(=O)(=O)Nc2ccc3c(c2)OCCO3)cc1OCC(N)=O
CCC(=O)Nc1ccc2c(c1)nc(CCN1CCN(C)CC1)n2C
CCOc1ccccc1N=C1NC(=O)CS1
COc1cccc(N2C(=O)CC(N3CCN(S(=O)(=O)c4ccccc4)CC3)C2=O)c1 (stereo not given)
O=C(Nc1c[nH]c(=O)[nH]c1=O)Oc1ccccc1
O=C(Nc1ccc(-c2nnc(-c3ccccc3)o2)cc1)C1CCCO1 (stereo not given)
O=C(OCc1nnc(-c2ccccc2)o1)c1ccc2c(c1)C(=O)N(CCc1ccccc1)C2=O
C(=C\c1ccccc1)/CSc1nnc(-c2cccnc2)n1Cc1ccco1
CN(C)C(=O)/N=N\C(=O)N(C)C
CSCCC(NC(=O)C1CCC(C)CC1)C(=O)NCc1ccco1 (stereo not given)
O=C(CC1NCCNC1=O)Nc1ccc(Oc2ccccc2)cc1 (stereo not given)
Cc1[nH]c2ccccc2c1C(=O)CSCC(=O)O
Cc1ccc(-c2c3c(=O)n(C)c(=O)n(C)c3cn2-n2cnnc2)cc1
O=C(O)CN1C(=O)CC(Cc2ccccc2)C1=O (stereo not given)
COCCCNC(=O)C1CC(=O)N(c2ccc(C)cc2)C1 (stereo not given)
COC(=O)c1cccc(NC(=O)CN2CCC(NC(=O)c3cc(OC)c(OC)c(OC)c3)CC2)c1
O=S(=O)(c1ccccc1)N1CCC2(CC1)CN(Cc1nccs1)C2
CN(C)/C=C/c1c(C#N)c(=O)ncn1Cc1ccccc1
COC(=O)[C@H](Cc1ccccc1)NC(=O)N1CC(C)OC(C)C1 (stereo not given in full)
O=C(O)COc1nsnc1N1CCOCC1
COc1ccc(OC)c(S(=O)(=O)N(C)CC(=O)N2CCN(c3ccccc3)CC2)c1
CCOCC(=O)Nc1sc2c(c1C(=O)OCC)CCCC2
CCCCSc1nnc(-c2ccc(NC(=O)CC)cc2)n1C
CSc1ccc(S(=O)(=O)Nc2cccc(F)c2)cc1
CC1CCc2sc3nc(N4CCN(CCO)CC4)n4ncnc4c3c2C1 (stereo not given)
CC(NC(=O)c1cc(-c2ccccc2)on1)c1ccccc1 (stereo not given)
CCS(=O)(=O)n1nc(-c2ccccc2)nc1SCc1ccccc1
CC(C)C(=O)Nc1cccc(C(=O)Nc2ccc3c(c2)OCO3)c1
N#Cc1cccc(NC(=O)CCC2CCCC2)c1
CCN(Cc1ccncc1)C(=O)[C@@H](CO)c1ccccc1
COc1ccc(CCNC(=O)CSc2nnc(-c3cccc(F)c3)o2)cc1OC
Cc1noc(C)c1-c1cc(NCc2cccnc2)ncn1
Oc1ccc2nc(Cc3ccccc3)[nH]c2c1
COc1ccccc1Nc1nc(N)nc(CN(C)C2CCCCC2)n1
COC(=O)c1ccc(CSc2nc3ccccc3c(=O)n2-c2cccc(OC)c2)o1
COC(=O)c1ccccc1NC(=O)Cn1nc(C(F)(F)F)c2c1CCC2
C=CCn1c(COc2ccccc2F)nnc1SCC(=O)N1CC(=O)Nc2ccccc21
CCCSc1nc2c(c(=O)[nH]c(=O)n2C)n1CCc1ccccc1
O=C(c1ccco1)N1CCC[C@@]2(CCN(Cc3nccs3)C2)C1
CCCCCN(C(=O)NC(=O)Nc1ccccc1C)S(C)(=O)=O
O=C(c1ccc2c(c1)N(Cc1ccc(F)cc1)C(=O)CS2)N1CCOCC1
COc1ccc(COC(=O)c2n[nH]c3ccccc23)cc1F
CCOC(=O)c1ccc(NC(=O)CSc2ncccn2)cc1
Cn1c(=O)[nH]c(=O)c2c1nc(NCCCn1ccnc1)n2Cc1cccc(Br)c1
COCCN1Cc2cccc(C(=O)Nc3ccccc3OC)c2C1=O
CCC(=O)Nc1cccc(NC(=O)CSc2nnnn2C2CCCC2)c1
O=C(O)[C@@H]1[C@@H](C(=O)O)[C@]23C[C@@]2(C(=O)O)[C@]2(C(=O)O)CCC3=C3CCCC312
CCCCC[C@H](O)CCCC(=O)O
Cc1ccc2cc(C#N)c(SCC(=O)NCC3CCCO3)nc2c1C (stereo not given)
O=C(Nc1cccc(F)c1)N1CC2(CCN(C(=O)c3cnccn3)CC2)C1
O=c1ccn(Cc2ccccc2Cl)cc1
CS(=O)(=O)N1CCC2(CCN(c3ccncc3)CC2)CC1
Cc1cc(OCC(=O)O)c(Cl)cc1Cl
CN1C(C)(C)CC(NC(=O)CCC(=O)NC2CC(C)(C)N(C)C(C)(C)C2)CC1(C)C

Max dye-equivalent concentration, active:
CC1CCc2c(sc3c2C2=NS(=O)(=O)CCN2C=N3)C1 (stereo not given) 29 nM
COc1ccc2nc(NC(=O)c3ccc(Br)s3)sc2c1 550 nM
CCCc1cc(=O)oc2c(C)c(O)c(CN3CCCCC3)cc12 8800 nM
CCOC(=O)CCc1c(C)c(C#N)c2[nH]c3ccccc3n2c1=O 5400 nM
CCOC(=O)c1oc2ccccc2c1NC(=O)c1cccs1 21 nM
Cn1cccc1C(=O)NC(=O)COC(=O)Cc1coc2ccc3ccccc3c12 38 nM
CC(=O)C1=C(O)C(=O)N(c2ccc(S(N)(=O)=O)cc2)C1c1ccccc1F (stereo not given) 23 nM
COCCn1nnnc1C(c1cc2ccc(OC)cc2[nH]c1=O)N1CCc2ccccc2C1 (stereo not given) 18 nM
CCOc1ccccc1C1C(C(=O)OC)=CN(C)C=C1C(=O)OC 13000 nM
O=c1c(-c2ccc(F)cc2)nc2cnc(N3CCNCC3)nc2n1Cc1cccs1 16 nM
COc1ccc(-n2c(SCC(=O)NCc3cccs3)nnc2-c2ccoc2C)cc1 27 nM
COc1ccc(S(=O)(=O)N2CCOCC2)cc1C(=O)Nc1nc2ccccc2s1 26 nM
CCOc1ccc2cc(C#N)c(SCC(=O)OC)nc2c1 31 nM
COc1ccc(-c2ccc(-c3noc(-c4ccncc4)n3)c(OC)n2)cc1 24 nM
CC(C)Cc1nc(N2CCOCC2)c(C#N)c2c1CCC2 62 nM
O=C(NCc1ccco1)c1cnn2c(C(F)(F)F)cc(-c3ccco3)nc12 300 nM
NC(=O)COc1ccc2c3c(c(=O)oc2c1)CCCCC3 29 nM
CC(C(=O)O)N1C(=O)c2cccc3cccc1c23 (stereo not given) 14 nM
CCn1c2c(c3ccc(OC)cc31)CCCC2=O 11 nM
